In PubChem BioAssay (NCATS):
Results filed as inconclusive are left out. The source made the active and inactive calls. Calls come from the whole dose curve; as a rule, active = well fitted cell-killing curve with a large enough effect; inconclusive = small, poorly fitted or top-dose-only effect, or effect the other way; inactive = flat fitted curve, though single readings scatter.

Assays:
Assay in all cases: Primary qHTS to identify gynecologic anti-cancer compounds using libraries of approved drugs and bioactive compounds (AID 1345084); note: nearly all actives have a fitted effect of over 55% in size
Details in all cases: Gynecologic cancer cell panel viability, ATPlite luminescence, 48 h; series mostly up to 57.5 µM
OV90 = tested on: OV90
How it was run: (§1)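 Cells, 1,000 per well, plated 16 h, then exposed 48 h at 37 C to compounds. Viability by ATPlite luminescence after 15 min at room temperature.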

PA-1 = tested on: PA-1
How it was run: as §1

SKOV3 = tested on: SKOV3
How it was run: as §1

Tov-21-G = tested on: Tov-21-G
How it was run: as §1

Tov112D = tested on: Tov112D
How it was run: as §1
% is set by controls: 0 for no effect and ±100 for the full control effect.

C[C@@H]1C[C@@H](O)[C@@]2(CO)C(CO)=CCC[C@@H]2[C@@]12C[C@@H](c1ccoc1)OC2=O
inactive: Potency (OV90) | Potency (PA-1) | Potency (SKOV3) | Potency (Tov-21-G) | Potency (Tov112D)

COC(=O)[C@H](Cc1cccc(C(=N)N)c1)[C@@H](C)NC(=O)c1ccc(-c2cc[n+]([O-])cc2)cc1
inactive: Potency (OV90) | Potency (PA-1) | Potency (SKOV3) | Potency (Tov-21-G) | Potency (Tov112D)

CC(=O)/C=C/C1C(C)CC(O[C@@H]2O[C@H](CO)[C@@H](O)[C@H](O)[C@H]2O)CC1(C)C (stereo not given in full)
inactive: Potency (OV90) | Potency (PA-1) | Potency (SKOV3) | Potency (Tov-21-G) | Potency (Tov112D)

CC1(CO)CCCC2(C)C3COC(=O)C3=CC(O)C12 (stereo not given)
inactive: Potency (OV90) | Potency (PA-1) | Potency (SKOV3) | Potency (Tov-21-G) | Potency (Tov112D)

C=C1C[C@]23C[C@H]1CC[C@H]2[C@]1(C)CC[C@H](O)[C@@](C)(C(=O)O)[C@H]1[C@@H]3C(=O)O
inactive: Potency (OV90) | Potency (PA-1) | Potency (SKOV3) | Potency (Tov-21-G) | Potency (Tov112D)

CC1(O)CC(O)C2C(C(=O)O)=COC(OC3OC(CO)C(O)C(O)C3OC(=O)/C=C/c3ccc(O)cc3)C21 (stereo not given)
inactive: Potency (OV90) | Potency (PA-1) | Potency (SKOV3) | Potency (Tov-21-G) | Potency (Tov112D)

CC1OC(OC2CCC3(C)C(CCC4(C)C3C=CC35OCC6(CCC(C)(C)CC63)CCC45C)C2(C)CO)C(OC2OC(CO)C(O)C(O)C2O)C(O)C1OC1OC(CO)C(O)C(O)C1O (stereo not given)
inactive: activity change, negative = cytotoxicity (OV90) -14.8% [at 11.6 µM] | activity change, negative = cytotoxicity (PA-1) 5.66% [at 11.6 µM] | activity change, negative = cytotoxicity (SKOV3) 6.92% [at 11.6 µM] | activity change, negative = cytotoxicity (Tov-21-G) 3.71% [at 11.6 µM] | activity change, negative = cytotoxicity (Tov112D) 11.6% [at 11.6 µM]

CC(C)N(CCCNC(=O)Nc1ccc(C(C)(C)C)cc1)C[C@H]1O[C@@H](n2ccc3c(N)ncnc32)[C@H](O)[C@@H]1O
inactive: Potency (OV90) | Potency (PA-1) | Potency (SKOV3) | Potency (Tov-21-G) | Potency (Tov112D)

O=C(OC[C@H]1O[C@@H](Oc2ccccc2COC(=O)C2(O)C=CCCC2O)[C@H](O)[C@@H](O)[C@@H]1O)c1ccccc1 (stereo not given in full)
inactive: Potency (OV90) | Potency (PA-1) | Potency (SKOV3) | Potency (Tov-21-G) | Potency (Tov112D)

CC1(C)CC[C@]2(C(=O)O[C@@H]3O[C@H](CO)[C@@H](O)[C@H](O)[C@H]3O)CC[C@]3(C)C(=CCC4[C@@]5(C)CC[C@H](O[C@@H]6O[C@H](C(=O)O)[C@@H](O[C@@H]7O[C@H](CO)[C@@H](O)[C@H](O)[C@H]7O)[C@H](O)[C@H]6O[C@@H]6O[C@H](CO)[C@@H](O)[C@H](O)[C@H]6O)C(C)(C)C5CC[C@]43C)C2C1 (stereo not given in full)
inactive: activity change, negative = cytotoxicity (OV90) 4.99% [at 11.6 µM] | activity change, negative = cytotoxicity (PA-1) 18.4% [at 11.6 µM] | activity change, negative = cytotoxicity (SKOV3) 10.3% [at 11.6 µM] | activity change, negative = cytotoxicity (Tov-21-G) -2% [at 11.6 µM] | activity change, negative = cytotoxicity (Tov112D) 6.91% [at 11.6 µM]

CC1(C)CC=C(c2cnc3ccccc3c2)c2cc(C(=O)Nc3ccc(C(=O)O)cc3)ccc21
inactive: Potency (OV90) | Potency (PA-1) | Potency (SKOV3) | Potency (Tov-21-G) | Potency (Tov112D)

CC1=C2CC(O)(C(C)(C)O)C(O[C@@H]3O[C@H](CO)[C@@H](O)[C@H](O)[C@H]3O)CC(C)C2CC1=O (stereo not given in full)
inactive: Potency (OV90) | Potency (PA-1) | Potency (SKOV3) | Potency (Tov-21-G) | Potency (Tov112D)

C/C=C(\C)C(=O)OCC1OC(OC2OC(CO)C(O)C(O)C2O)C(O)C(O)C1O (stereo not given)
inactive: Potency (OV90) | Potency (PA-1) | Potency (SKOV3) | Potency (Tov-21-G) | Potency (Tov112D)

CC1CCC2(C(=O)O)CCC3(C)C(=CCC4C5(C)CCC(O)C(C)(C(=O)O)C5CCC43C)C2C1(C)O (stereo not given)
inactive: Potency (OV90) | Potency (PA-1) | Potency (SKOV3) | Potency (Tov-21-G) | Potency (Tov112D)

CC(C)=CCC[C@@](C)(O)[C@H]1CC[C@]2(C)[C@@H]1[C@H](O)CC1[C@@]3(C)CC[C@H](O[C@@H]4O[C@H](CO)[C@@H](O)[C@H](O)[C@H]4O[C@@H]4O[C@H](CO)[C@@H](O)[C@H](O)[C@H]4O)C(C)(C)[C@@H]3CC[C@]12C (stereo not given in full)
inactive: Potency (OV90) | Potency (PA-1) | Potency (SKOV3) | Potency (Tov-21-G) | Potency (Tov112D)

C[C@@H]1O[C@@H](O[C@@H]2[C@@H](O)[C@H](O[C@H]3[C@H](O[C@H]4CC[C@@]5(C)C(CC[C@]6(C)C5CC=C5[C@@H]7CC(C)(C)CC[C@]7(C(=O)O[C@@H]7O[C@H](CO)[C@@H](O)[C@H](O)[C@H]7O)CC[C@]56C)C4(C)C)O[C@H](C(=O)O)[C@@H](O)[C@@H]3O)OC[C@H]2O)[C@H](O)[C@H](O)[C@H]1O (stereo not given in full)
inactive: activity change, negative = cytotoxicity (OV90) 0.961% [at 11.6 µM] | activity change, negative = cytotoxicity (PA-1) 4.95% [at 11.6 µM] | activity change, negative = cytotoxicity (SKOV3) 20.4% [at 11.6 µM] | activity change, negative = cytotoxicity (Tov-21-G) 1.4% [at 11.6 µM] | activity change, negative = cytotoxicity (Tov112D) 6.86% [at 11.6 µM]

CC(=O)O[C@@H]1C[C@@H](C)[C@](O)(CCC2=CC(=O)OC2)[C@@]2(C)CCCC(C)(C)C12 (stereo not given in full)
inactive: Potency (OV90) | Potency (PA-1) | Potency (SKOV3) | Potency (Tov-21-G) | Potency (Tov112D)

O=C(/C=C/c1ccccc1)O[C@@H]1[C@@H](CO)O[C@@](CO)(O[C@H]2O[C@H](CO)[C@@H](O)[C@H](O)[C@H]2O)[C@H]1O
inactive: Potency (OV90) | Potency (PA-1) | Potency (SKOV3) | Potency (Tov-21-G) | Potency (Tov112D)

COC(=O)C1(C)CCCC2(C)c3ccc(C(C)C)cc3C(O)C(O)C12 (stereo not given)
inactive: Potency (OV90) | Potency (PA-1) | Potency (SKOV3) | Potency (Tov-21-G) | Potency (Tov112D)

COc1c2c(c(C)c3c1C(=O)OC3)OC1(C)CC(O)C34OC(OC)(CCC3(C)C1C2)OC4(C)CO (stereo not given)
inactive: Potency (OV90) | Potency (PA-1) | Potency (SKOV3) | Potency (Tov-21-G) | Potency (Tov112D)

Cc1ccc([C@@H]2CC=C(C(=O)O)[C@H](c3ccc(C(C)(C)C)cc3)N2S(=O)(=O)c2ccc(C)cc2)cc1
inactive: Potency (OV90) | Potency (PA-1) | Potency (SKOV3) | Potency (Tov-21-G) | Potency (Tov112D)

COCC1OC(OC(C)(C)C2CCC3(C)C=C(C4CCC5C4(C)CC(O)C4OC(C(C)(C)O)CCC45C)CCC3O2)C(NC(C)=O)C(O)C1O (stereo not given)
inactive: Potency (OV90) | Potency (PA-1) | Potency (SKOV3) | Potency (Tov-21-G) | Potency (Tov112D)

C=C1C(O)CC2C(C(=O)O)=COC(OC3OC(CO)C(O)C(O)C3OC(=O)/C=C\c3ccc(O)cc3)C12 (stereo not given)
inactive: Potency (OV90) | Potency (PA-1) | Potency (SKOV3) | Potency (Tov-21-G) | Potency (Tov112D)
